Reference: PubChem BioAssay AID743446 (Broad Institute, 2014)
Entries with a potency or affinity are not part of this list. A number with no mark means an inactive call. The rule behind the calls is not given here.

Assay: viability loss in HEK293 cells – cell-based, plate reader, cherry-picked samples, cytotoxicity control, dose response (AID 743446)
Settings: stronger effect = lower value; at 26 µM unless noted

## CC(C)CCNC(=O)C(c1ccc(O)cc1)N(Cc1cccs1)C(=O)C1COc2ccccc2O1 (centres undefined)
  max activity: -16.3%

## O=C(CN1CCOc2ccccc21)NCc1ccc(F)cc1
  max activity: 16.4% [at 6 µM]

## Cc1c(NC(=O)c2ccc(-c3ccccc3)cc2)cccc1C(=O)O
  max activity: 41.3%

## OC1CCC(Nc2ccn3nc(-c4cccc(OCc5ccccc5)c4)cc3n2)CC1 (centres undefined)
  max activity: -14.9% [at 12 µM]
